Laboratory results reported in PubChem BioAssay (Tox21).
Results filed as inconclusive are left out. Active and inactive are the calls of the source. Unless noted, calls come from the whole dose curve; as a rule, active = well fitted curve in the direction sought with a large enough effect in the repeat runs; inconclusive = weak or mixed curves; inactive = no such curve, though single readings can be large; an effect the other way counts as inactive or inconclusive.

Columns and labels:
[1] = qHTS assay to identify small molecule agonists of the hypoxia (HIF-1) signaling pathway - cell viability counter screen (AID 1224844; calls by dose curve; note: nearly all actives have a fitted effect of over 50% in size; note: potency is the fitted concentration of half-maximal effect)
How it was run: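 Multiplexed with the HRE beta-lactamase assay, this viability read used CellTiter-Glo luminescence (30 min, RT) on HRE-bla ME-180 cells treated 17 hrs with compounds in 0.5% dialyzed FBS medium.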

[2] = qHTS assay to identify small molecule agonists of H2AX (AID 1224845; active = well fitted activation curve with a large enough effect in the signal ratio in the repeat runs, not every such curve was filed as active; the % refers to the signal ratio)
How it was run: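 Phospho-H2AX Ser139 measured by HTRF (ex 320 nm; em 665 and 620 nm) after 24 hr antibody incubation. Compounds, 15 concentrations, 0.76% DMSO, were applied to CHO-K1 cells for 3hr at 37C before lysis.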

[3] = qHTS RealTime-Glo MT Cell Viability Assay in HepG2 cells - 24 hour (AID 1224867); note: nearly all actives have a fitted effect of over 50% in size; note: potency is the fitted concentration of half-maximal effect
How it was run: (§1)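 HepG2 cells were seeded at 600 cells/well together with NanoLuc luciferase and a cell-permeant prosubstrate, preincubated 5 h at 37 C/5% CO2, then pin-dosed with compounds in DMSO. Nonlytic luminescence from viable cells was read at each time point.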

[4] = qHTS RealTime-Glo MT Cell Viability Assay in HEK293 cells - 32 hour (AID 1224868); note: nearly all actives have a fitted effect of over 50% in size; note: potency is the fitted concentration of half-maximal effect
How it was run: (§2)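 HEK293 cells were seeded at 600 cells/well together with NanoLuc luciferase and cell-permeant prosubstrate, preincubated 5 h at 37 C/5% CO2, then given compound in DMSO by pintool. Luminescence from viable-cell prosubstrate reduction was read repeatedly over 40 h.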

[5] = A CellTox Green Cytotoxicity Assay to monitor cytotoxicity in HEK293 cells - 0 hour (AID 1224869); note: nearly all actives have a fitted effect of over 50% in size
How it was run: (§3)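 Seeding of HEK293 cells together with cytotoxicity dye preceded a 5 h incubation at 37 C/5% CO2. Test compounds in DMSO were then added and fluorescence monitored across 40 h.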

[6] = qHTS RealTime-Glo MT Cell Viability Assay in HepG2 cells - 40 hour (AID 1224870); note: nearly all actives have a fitted effect of over 50% in size
How it was run: (§4)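 Real-time viability: cells seeded at 600 per well together with NanoLuc and cell-permeant prosubstrate, compounds added after 5 h incubation. Luminescence tracked at 0, 8, 16, 24, 32 and 40 h of exposure.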

[7] = A CellTox Green Cytotoxicity Assay to monitor cytotoxicity in HEK293 cells - 40 hour (AID 1224871); note: nearly all actives have a fitted effect of over 45% in size; note: potency is the fitted concentration of half-maximal effect
How it was run: as §3

[8] = qHTS RealTime-Glo MT Cell Viability Assay in HEK293 cells - 16 hour (AID 1224872); note: nearly all actives have a fitted effect of over 50% in size; note: potency is the fitted concentration of half-maximal effect
How it was run: as §2

[9] = qHTS RealTime-Glo MT Cell Viability Assay in HepG2 cells - 8 hour (AID 1224873); note: nearly all actives have a fitted effect of over 55% in size; note: potency is the fitted concentration of half-maximal effect
How it was run: as §4

[10] = qHTS RealTime-Glo MT Cell Viability Assay in HEK293 cells - 40 hour (AID 1224874); conditions: RealTime-Glo luminescence; max response: active compounds read low; note: nearly all actives have a fitted effect of over 50% in size; note: potency is the fitted concentration of half-maximal effect
How it was run: (§5)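 Tox21 screen in HEK293 using RealTime-Glo MT chemistry, with cells and reagent co-dispensed. Luminescence proportional to viable cell number was captured at intervals during 40 h compound exposure at 37 C.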

[11] = A CellTox Green Cytotoxicity Assay to monitor cytotoxicity in HEK293 cells - 24 hour (AID 1224875); note: nearly all actives have a fitted effect of over 45% in size; note: potency is the fitted concentration of half-maximal effect
How it was run: as §3

[12] = qHTS RealTime-Glo MT Cell Viability Assay in HepG2 cells - 32 hour (AID 1224877); note: nearly all actives have a fitted effect of over 55% in size
How it was run: as §1

[13] = qHTS assay to identify small molecule agonists of H2AX - cell viability counter screen (AID 1224847; calls by dose curve; note: nearly all actives have a fitted effect of over 30% in size; note: potency is the fitted concentration of half-maximal effect)
How it was run: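 Compounds tested at 15 concentrations were incubated 3 hr at 37C with wild-type CHO-K1 cells; cellular ATP-based luminescence (CellTiter-Glo) indicated viability.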

[14] = A CellTox Green Cytotoxicity Assay to monitor cytotoxicity in HepG2 cells - 16 hour (AID 1224876); note: nearly all actives have a fitted effect of over 45% in size
How it was run: (§6)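 Nonlytic assay: viable cells exclude the dye, so fluorescence scales with cell death. HepG2 at 600 cells/well, compounds added after 5 h, signal read across 40 h.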

[15] = A CellTox Green Cytotoxicity Assay to monitor cytotoxicity in HepG2 cells - 24 hour (AID 1224878); note: nearly all actives have a fitted effect of over 45% in size; note: potency is the fitted concentration of half-maximal effect
How it was run: as §6

[16] = A CellTox Green Cytotoxicity Assay to monitor cytotoxicity in HepG2 cells - 40 hour (AID 1224879); note: nearly all actives have a fitted effect of over 40% in size; note: potency is the fitted concentration of half-maximal effect
How it was run: as §6

[17] = qHTS RealTime-Glo MT Cell Viability Assay in HEK293 cells - 0 hour (AID 1224880); note: nearly all actives have a fitted effect of over 45% in size; note: potency is the fitted concentration of half-maximal effect
How it was run: as §5

[18] = qHTS assay to identify small molecule agonists of the hypoxia (HIF-1) signaling pathway (AID 1224846; active = well fitted activation curve with a large enough effect in the signal ratio in the repeat runs, not every such curve was filed as active; the % refers to the signal ratio)
How it was run: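 Hypoxia-pathway activation was scored as increased beta-lactamase from an HRE-controlled reporter in ME-180 cells; plated at 2,000 cells per well with 0.5% dialyzed FBS, they were exposed 17 hrs to compounds and then given CCF4-AM.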

[19] = qHTS assay to identify small molecule antagonists of the estrogen related receptor (ERR) signaling pathway from Tox21 library (AID 1224848); note: nearly all actives have a fitted effect of over 50% in size; note: potency is the fitted concentration of half-maximal effect
How it was run: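 Antagonist-mode screen of the Tox21 10K library in an NTP-provided ERR reporter cell line; 18 h compound exposure at 37 C, luminescence measured with ONE-Glo.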

[20] = qHTS assay to identify small molecule agonists of the estrogen related receptor (ERR) signaling pathway from Tox21 library (AID 1224849; calls by dose curve; note: nearly all actives have a fitted effect of over 15% in size); conditions: ERR reporter cell line, ONE-Glo luciferase, 18 h; at 92.4 µM (top of the series) unless noted
How it was run: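 Six hours post-seeding at 37 C/5% CO2, ERR cells receive DMSO-solubilised compounds; after 18 h at 37 C, ONE-Glo reagent is applied and luminescence recorded.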
% is set by controls: 0 for no effect and ±100 for the full control effect.

CCCNCC(O)COc1ccccc1C(=O)CCc1ccccc1 (stereo unspecified)
inactive: Potency [1] | Potency [2] | Potency [3] | Potency [5] | Potency [6] | Potency [7] | Potency [9] | Potency [11] | Potency [12]
active: Potency [4] 2.39 µM | Potency [8] 2.13 µM | Potency [10] 2.39 µM

O[C@@H](COc1cccc2ncccc12)CN1CCN(C2c3ccccc3[C@@H]3[C@H](c4ccccc42)C3(F)F)CC1 (stereo partly specified)
inactive: Potency [1] | Potency [2] | Potency [13] | Potency [5] | Potency [7] | Potency [11] | Potency [14] | Potency [15] | Potency [16] | Potency [17]

CCOC(=O)C(O)c1ccccc1 (stereo unspecified)
inactive: Potency [1] | Potency [18] | Potency [13] | Potency [19] | activity change, positive = activation [20] 3.78% [at 42.5 µM] | Potency [4] | Potency [5] | Potency [6] | Potency [7] | Potency [8] | max response [10] 4.49% | Potency [11] | Potency [14] | Potency [12] | Potency [15] | Potency [16] | Potency [17]

O=C(c1ccc(F)cc1)C1CCN(CCn2c(=S)[nH]c3ccccc3c2=O)CC1
inactive: Potency [18] | activity change, positive = activation [20] -56.8% [at 42.5 µM] | Potency [5] | Potency [6] | Potency [7] | Potency [11] | Potency [14] | Potency [12] | Potency [15]
active: Potency [1] 21.3 µM | Potency [13] 49.2 µM | Potency [19] 26.6 µM | Potency [4] 5.35 µM | Potency [8] 3.38 µM | Potency [10] 5.35 µM

CCCCc1ncc(/C=C(\Cc2cccs2)C(=O)O)n1Cc1ccc(C(=O)O)cc1
inactive: Potency [1] | Potency [18] | Potency [13] | Potency [3] | Potency [4] | Potency [5] | Potency [6] | Potency [7] | Potency [8] | Potency [9] | max response [10] 2.83% | Potency [11] | Potency [14] | Potency [12] | Potency [15] | Potency [16] | Potency [17]

COc1cc2nc(N3CCN(C(=O)C4COc5ccccc5O4)CC3)nc(N)c2cc1OC (stereo unspecified)
inactive: Potency [1] | Potency [2] | Potency [13] | Potency [5] | Potency [6] | Potency [7] | Potency [11] | Potency [14] | Potency [12]
active: Potency [4] 21.3 µM | Potency [10] 23.9 µM | Potency [15] 23.9 µM | Potency [16] 23.9 µM | Potency [17] 19 µM

COc1cc2nc(N(C)CCCNC(=O)C3CCCO3)nc(N)c2cc1OC (stereo unspecified)
inactive: Potency [1] | Potency [18] | Potency [13] | Potency [3] | Potency [5] | Potency [6] | Potency [7] | Potency [9] | Potency [11] | Potency [14] | Potency [12] | Potency [15] | Potency [16] | Potency [17]
active: Potency [19] 9.44 µM

O=C(NCC1CN(c2ccc(N3CCOCC3=O)cc2)C(=O)O1)c1ccc(Cl)s1 (stereo unspecified)
active: Potency [19] 23.7 µM
inactive: Potency [1] | Potency [18] | Potency [13] | Potency [3] | Potency [4] | Potency [6] | Potency [7] | Potency [8] | Potency [9] | max response [10] -20.3% | Potency [11] | Potency [12] | Potency [17]

Nc1cc(C(=O)O)c(O)c(S(=O)(=O)O)c1
inactive: Potency [1] | Potency [18] | Potency [13] | Potency [19] | Potency [3] | Potency [4] | Potency [5] | Potency [7] | Potency [8] | Potency [9] | max response [10] 9.59% | Potency [11] | Potency [12] | Potency [15] | Potency [16] | Potency [17]

Nc1ccc(S(=O)(=O)Nc2ccccc2)cc1
inactive: Potency [1] | Potency [18] | Potency [13] | Potency [3] | Potency [4] | Potency [5] | Potency [6] | Potency [7] | Potency [8] | Potency [9] | max response [10] 0.381% | Potency [11] | Potency [14] | Potency [12] | Potency [15] | Potency [16] | Potency [17]

COc1cccc(N(C)C(=S)Oc2ccc3c(c2)CCCC3)n1
inactive: Potency [1] | Potency [2] | Potency [13] | Potency [3] | Potency [4] | Potency [5] | Potency [7] | Potency [8] | Potency [9] | max response [10] -20.4% | Potency [11] | Potency [14] | Potency [15] | Potency [17]

C[N+](C)(C)CCOC(=O)CCC(=O)OCC[N+](C)(C)C
inactive: Potency [1] | Potency [2] | Potency [13] | Potency [4] | Potency [5] | Potency [6] | Potency [7] | Potency [8] | Potency [9] | max response [10] 3.39% | Potency [11] | Potency [14] | Potency [12] | Potency [15] | Potency [16] | Potency [17]

CCNc1cc(O)ccc1C
active: Potency [7] 34.3 µM | Potency [11] 38.5 µM
inactive: Potency [1] | Potency [18] | Potency [13] | Potency [19] | activity change, positive = activation [20] -8.23% | Potency [3] | Potency [4] | Potency [5] | Potency [6] | Potency [8] | Potency [9] | max response [10] 7.99% | Potency [14] | Potency [12] | Potency [15] | Potency [16] | Potency [17]

COS(=O)(=O)C(F)(F)F
inactive: Potency [1] | Potency [18] | Potency [13] | Potency [3] | Potency [4] | Potency [5] | Potency [6] | Potency [7] | Potency [8] | Potency [9] | max response [10] 11.7% | Potency [11] | Potency [14] | Potency [12] | Potency [15] | Potency [16] | Potency [17]

COC(=O)C1=C(C)NC(COC(N)=O)=C(C(=O)OC(C)C)C1c1cccc(Cl)c1Cl (stereo unspecified)
inactive: Potency [1] | Potency [2] | activity change, positive = activation [20] -36.5% [at 42.5 µM] | Potency [5] | Potency [7] | Potency [11]
active: Potency [19] 26.6 µM | Potency [3] 23.9 µM | Potency [4] 26.8 µM | Potency [8] 26.8 µM | Potency [9] 23.9 µM | Potency [10] 26.8 µM | Potency [17] 2.68 µM
